About 4,300 (8.3%) of roughly 52,000 compounds were called active. No stated cut-off is given here; in the data, active means survival mostly below about 52% (no sharp cut-off); inactive means mostly above about 56%. What follows is part of a selection rich in actives, with near analogues and random picks from the rest.
What follows are compounds tested on DeltatarO mutant (assay: S. aureus survival, RN4220 and DeltatarO strains – OD600, teichoic acid synthesis inhibitors, primary screen (AID 463173)). Settings: S. aureus RN4220 wild type/DeltatarO growth, OD600, 18 h, stronger effect = lower value, screened at 18.75 µg/mL (by protocol).
For `CCC(=O)N1CCc2cc(Br)cc(S(=O)(=O)NCCc3ccc(OC)c(OC)c3)c21`, the survival was 52% (inactive).
In the case of `CCOc1ccc(-c2cc(NC(=O)Nc3ccccc3C(F)(F)F)c(C(=O)OC)s2)cc1`, the survival is reported as 60% (inactive).
`CCOC(=O)c1cc(NC(=O)c2ccc(C)cc2)c(=O)n2c1oc1ccccc12` was tested, and the survival was 52% (inactive).
With `CN(c1ncnc2c1c(-c1ccccc1)cn2-c1cccc(Cl)c1)C1CCCCC1` the survival was 83% (inactive).
`N=c1n(CC(=O)O)c2ccccc2n1Cc1ccccc1` was tested, and the survival was 84% (inactive).
`CC(=O)Nc1ccc(NS(=O)(=O)c2c(C)nc3sccn3c2=O)cc1` was tested, and the survival was 61% (inactive).
For `CCOc1ccccc1CNC(=O)CN1C(=O)C2CCCCN2c2ccc(C(=O)N(C)C)cc21` (stereo not drawn), the survival was 120% (inactive).
For `CCOc1ccccc1NC(=O)c1c(NC(=O)c2cccc(C)c2)sc2c1CCC2`, the survival was 74% (inactive).
With `COc1cccc(-c2ccc3c(N)c(C(=O)c4ccc(F)cc4)sc3n2)c1` the survival was 17% (active).
`Cc1ccc(NC(=O)/C=C/c2ccccc2Cl)cc1Cl` was tested, and the survival was 67% (inactive).
In the case of `CCCC(=O)N(c1ccc2oc3c(c2c1)CCCC3)S(=O)(=O)c1ccc(CC)cc1`, the survival is reported as 39% (active).
For `COc1ccc(-n2ccnc(NCc3cccs3)c2=O)cc1`, the survival was 20% (active).
For `CC1C(C(=O)Nc2ccccc2)CCCC1(C)C(=O)O` (stereo not drawn), the survival was 80% (inactive).
In the case of `CCOC(=O)C1=C(C)N=C2SCCC(=O)N2C1c1ccc(OCc2ccccc2)c(OC)c1` (stereo not drawn), the survival is reported as 133% (inactive).
For `Ic1ccc(Nc2nc3nonc3nc2N/N=C\c2ccco2)cc1`, the survival was 53% (inactive).
With `N#Cc1nc2c(nc1C#N)-c1ccccc1C2=O` the survival was 19% (active).
`Cc1ccc(Cl)cc1N1CCN(C(=O)Cn2cnc3onc(-c4ccc(F)cc4)c3c2=O)CC1` was tested, and the survival was 75% (inactive).
In the case of `CCc1ccc(NC(=O)c2ccc(CNS(=O)(=O)c3ccc4c(c3)C(C)(C)C(=O)N4C)cc2)cc1`, the survival is reported as 64% (inactive).
In the case of `Cc1ccc(Cn2ccnc2SCC(=O)NC2CCCC2)cc1`, the survival is reported as 89% (inactive).
In the case of `Cc1ccc(CCNC(=O)c2ccc(CSCc3ccccc3C)o2)cc1`, the survival is reported as 32% (active).
With `O=C(NCCc1ccc(Cl)cc1)C(=O)NCC(c1ccc2c(c1)OCO2)N1CCOCC1` (stereo not drawn) the survival was 117% (inactive).
For `CCOc1ccc(-c2ccc(NS(=O)(=O)c3cc(C)ccc3OC)cc2)nn1`, the survival was 86% (inactive).
`COc1ccc(NC(=O)Cn2c(=O)n(-c3ccc(C)c(C)c3)c(=O)c3c(C)c(C)sc32)cc1` was tested, and the survival was 139% (inactive).
For `Cc1cc(C)n(-c2nc(C)c(C)c(=O)n2CC(=O)Nc2ccc(Cl)c(Cl)c2)n1`, the survival was 82% (inactive).
With `CCN(CC)C(=O)c1c(NC(=O)c2ccccc2F)sc2c1CCC(C(C)(C)C)C2` (stereo not drawn) the survival was -8% (active).
With `CCCOc1ccccc1C(=O)N1CCC(c2nc3ccccc3s2)CC1` the survival was 63% (inactive).
With `COc1cc2c(-c3ccccc3Cl)nc3c(c(C)nn3-c3ccccc3)c2cc1OC` the survival was 57% (inactive).
With `Cc1ccccc1CNC(=O)CN1C(=O)CSc2ccc(S(=O)(=O)N(C)C)cc21` the survival was 78% (inactive).
In the case of `CC(=O)c1cc(C(=O)Nc2cc(C)cc(C)c2)c2ccccn12`, the survival is reported as 43% (inactive).
For `CCc1ccc(C(=O)Nc2cccc(-c3nc4cc(C(C)C)ccc4o3)c2)cc1`, the survival was 41% (active).
With `CCOC(=O)c1ccc(NC(=O)CN(Cc2ccc(C)cc2)S(=O)(=O)c2ccc(C)cc2)cc1` the survival was 58% (inactive).
For `Cc1cc(C)cc(NC(=O)C2CCCN(S(=O)(=O)c3cccc4nsnc34)C2)c1` (stereo not drawn), the survival was 105% (inactive).
For `O=C(NCCc1ccc(Cl)cc1)c1ccc(Cn2c(=O)c3cccn3c3cccnc32)cc1`, the survival was 43% (active).
In the case of `Cn1c(SCc2ccccc2)nnc1C1CCCN1CC(=O)N1CCN(c2ccc(F)cc2)CC1` (stereo not drawn), the survival is reported as 70% (inactive).
With `c1ccc2c(c1)nc1n2CCC1` the survival was 96% (inactive).
In the case of `N#CC1=C2SCN(C3CCCCC3)CN2C(=O)CC1c1ccc(F)cc1` (stereo not drawn), the survival is reported as 87% (inactive).
`Cc1cc(Nc2cccc(Cl)c2C)n2nc(Cc3ccccc3)nc2n1` was tested, and the survival was 49% (active).
With `CN1C(=O)Cc2cc(S(=O)(=O)CCC(=O)Nc3ccccc3)ccc21` the survival was 83% (inactive).
`CC1CCN(c2nc3ccc(C(=O)NCc4ccc(Cl)cc4)cc3s2)CC1` was tested, and the survival was 128% (inactive).
For `CCCC(=O)Nc1nnc(S(=O)(=O)N2CCCCCC2)s1`, the survival was 91% (inactive).
For `Cc1ccc2c(=O)cc(C(=O)Nc3sc4c(c3C(=O)NCC3CCCO3)CCC4)oc2c1` (stereo not drawn), the survival was 71% (inactive).
`CCOc1cc(C(Nc2cc(C)ccn2)c2ccc3cccnc3c2O)ccc1OC` (stereo not drawn) was tested, and the survival was 146% (inactive).
For `Cc1cc(C)cc(Oc2nc3ccccn3c(=O)c2/C=C(\C#N)c2nc3ccccc3s2)c1`, the survival was 60% (inactive).
`Fc1ccc(-c2cn3cc(Cc4ccccc4)sc3n2)cc1` was tested, and the survival was 81% (inactive).
`Cc1onc(-c2ccccc2Cl)c1C(=O)Oc1ccc(Br)cc1` was tested, and the survival was 41% (active).
For `CCCc1nn2c(=O)cc(COC(=O)c3ccco3)nc2s1`, the survival was 77% (inactive).
In the case of `O=C(COc1ccccc1[N+](=O)[O-])Nc1cc(-c2nc3cc(Cl)ccc3o2)ccc1Cl`, the survival is reported as 66% (inactive).
`COc1ccccc1NC(=O)C1=C(C)Nc2nc3ccccc3n2C1c1ccccc1Cl` (stereo not drawn) was tested, and the survival was 62% (inactive).
In the case of `COc1ccc(Cl)cc1NC(=O)CN(c1cc(C)cc(C)c1)S(=O)(=O)c1c(C)n[nH]c1C`, the survival is reported as 9% (active).
For `CC(CNC(=O)CCCn1c(=O)c2cccn2c2ccc(F)cc21)c1ccccc1` (stereo not drawn), the survival was 35% (active).
For `O=C(CCS(=O)(=O)c1nc(-c2cccs2)cc(C(F)(F)F)n1)Nc1ccc(F)c(Cl)c1`, the survival was 67% (inactive).
In the case of `Cc1cccc(OCCCCn2c(C3CC(=O)N(c4ccccc4Cl)C3)nc3ccccc32)c1` (stereo not drawn), the survival is reported as 10% (active).
`CCOc1ccc(NC(=O)CSc2cn(CC(=O)N3CCOCC3)c3ccccc23)cc1` was tested, and the survival was 95% (inactive).
With `CCCc1cnc2c(c1SCC(=O)Nc1ccc([N+](=O)[O-])cc1)c(=O)n(C)c(=O)n2C` the survival was 66% (inactive).
In the case of `Cc1cc2ncn(S(=O)(=O)c3ccc(S(=O)(=O)NCC4CCCO4)cc3)c2cc1C` (stereo not drawn), the survival is reported as 82% (inactive).
`Cc1ccc2c(c1)C(C)(c1ccccc1)CC(C)(C)N2C(=O)c1ccc(F)cc1` (stereo not drawn) was tested, and the survival was -4% (active).
`O=S(=O)(c1ccccc1)c1nc(-c2ccccc2F)oc1N1CCOCC1` was tested, and the survival was 71% (inactive).
With `CC(C)CC(C(=O)NCC1CCN(Cc2ccc(F)cc2)CC1)N1Cc2ccccc2C1=O` (stereo not drawn) the survival was 94% (inactive).
`Cn1nc(-c2ccccc2F)c2cc(C(=O)N3CCN(c4ccccc4F)CC3)sc21` was tested, and the survival was 40% (inactive).
For `O=C(Nc1ccc(Cl)cc1Cl)c1cc(S(=O)(=O)NCc2ccc3c(c2)OCO3)ccc1F`, the survival was 94% (inactive).
In the case of `Cc1ccc(OCC(=O)Nc2ccc(-c3nc4ccccc4o3)cc2)c(C)c1`, the survival is reported as 63% (inactive).
For `CC(=O)N1CCc2c(sc3c2c(=O)n(CCc2ccccc2)c(=O)n3CC(=O)Nc2ccccc2F)C1`, the survival was 55% (inactive).
In the case of `O=C(NC1CCCCC1)C1OC(c2ccccc2)OC1C(=O)NC1CCCCC1` (stereo not drawn), the survival is reported as 86% (inactive).
In the case of `CCCCOc1ccc(Cn2c(=O)oc3ccccc32)cc1`, the survival is reported as 127% (inactive).
In the case of `Cc1ccc(Cl)cc1N1CCN(C(=O)Cn2ncc3c4ccccc4n(C)c3c2=O)CC1`, the survival is reported as 54% (inactive).
For `CCOc1cc(C(=O)Nc2ccc(-c3nc4ncccc4o3)cc2C)cc(OCC)c1OCC`, the survival was 52% (active).
In the case of `COc1ccc(CCNC(=O)Cn2cc(C(=O)c3ccc(Cl)cc3)c(=O)c3ccc(C)nc32)cc1OC`, the survival is reported as 79% (inactive).
With `CCS(=O)(=O)c1nc(S(=O)(=O)c2ccc(C)cc2)c(NCc2ccccc2Cl)s1` the survival was 81% (inactive).
`Cc1cc(C)cc(OCC(=O)N2CCC(c3nc4ccccc4s3)CC2)c1` was tested, and the survival was 85% (inactive).
`COc1ccc(NC(=O)CSc2oc(-c3cccs3)nc2S(=O)(=O)c2ccc(Br)cc2)c(OC)c1` was tested, and the survival was 57% (inactive).
`Cc1c(Cl)cccc1Nc1sc(C(=O)c2ccccc2)c(N)c1S(=O)(=O)c1ccccc1` was tested, and the survival was 71% (inactive).
In the case of `O=C(O)CCCNC1C=CS(=O)(=O)C1` (stereo not drawn), the survival is reported as 91% (inactive).
With `Cc1ccc2oc(-c3cccc(NC(=O)c4sc5c([N+](=O)[O-])cccc5c4Cl)c3)nc2c1` the survival was 67% (inactive).
For `CC(C)CCn1c(=O)c2sccc2n2c(CCCC(=O)NCCc3ccccc3)nnc12`, the survival was 68% (inactive).
In the case of `Cc1cccc(CCNC(=O)c2nn(C)c3c2CSc2ccccc2-3)c1`, the survival is reported as 77% (inactive).
For `Cc1ccc(Nc2ccc(N3CCN(C(=O)c4cccc([N+](=O)[O-])c4)CC3)nn2)cc1`, the survival was 85% (inactive).
`CC(=O)c1cccc(NC(=O)CSc2nnc3ccc(-c4ccc(Br)cc4)nn23)c1` was tested, and the survival was 75% (inactive).
`COc1ccc(-n2c(SCC(=O)Nc3nnc(C)s3)nc3c([nH]c4ccccc43)c2=O)cc1` was tested, and the survival was 83% (inactive).
`COC(=O)c1c(NC(=O)CCCOc2ccc(C(C)(C)C)cc2)sc2c1CCC(C)C2` (stereo not drawn) was tested, and the survival was 28% (active).
For `Cc1ccc(-n2ncc3c(=O)n(Cc4cccc(Cl)c4)cnc32)cc1C`, the survival was 91% (inactive).
In the case of `O=C(NCc1cccc(Cl)c1)C1CCCN(c2nn3cc(-c4ccc(F)cc4)nc3s2)C1` (stereo not drawn), the survival is reported as 87% (inactive).
With `CCc1cnc2c(c1SC(C(C)=O)C(=O)N(C)C)c(=O)n(C)c(=O)n2C` (stereo not drawn) the survival was 95% (inactive).
For `Cc1cccc(C(=O)OCc2cc(=O)n3ccsc3n2)c1`, the survival was 84% (inactive).
`COc1cccc(-n2cc(C(=O)NCc3ccc(C)cc3)c3ccccc3c2=O)c1` was tested, and the survival was 81% (inactive).
For `N#CCCn1c(=O)n(CCC#N)c(=O)n(CCC#N)c1=O`, the survival was 79% (inactive).
For `CCc1ccc(CNC(=O)c2c3c(nc4ccccc24)C(=O)N(C2CCCCC2)C3)cc1`, the survival was 37% (active).
With `CCOC(=O)c1ccc(NC(=O)C2CC(=O)N3CCCN=C3S2)cc1` (stereo not drawn) the survival was 94% (inactive).
`CCOC(=O)c1ccccc1NC(=O)CSc1ncc(CO)n1Cc1ccc(C)cc1` was tested, and the survival was 77% (inactive).
With `CCc1nn(C(C)C(=O)N2CCN(c3cccc(C(F)(F)F)c3)CC2)c(=O)c2cc3occc3n12` (stereo not drawn) the survival was 73% (inactive).
In the case of `O=S(=O)(NCc1ccco1)c1ccc(-c2ccc(S(=O)(=O)NCc3ccco3)cc2)cc1`, the survival is reported as 64% (inactive).
In the case of `COc1cccc(CSc2nc(-c3ccccc3OC)nc3c2Cc2c(CO)cnc(C)c2O3)c1`, the survival is reported as 57% (inactive).
`Cc1ccc(S(=O)(=O)c2[nH]c(-c3ccccc3)nc2SCC(=O)O)cc1` was tested, and the survival was 78% (inactive).
With `CCOC(=O)c1sc(NC(=O)c2cc(CC)on2)c(C(=O)OCC)c1C` the survival was 54% (inactive).
With `O=C(CC1COc2ccccc2O1)NCCc1ccccc1` (stereo not drawn) the survival was 87% (inactive).
`Cn1c(C(=O)Nc2ccc(OC(F)(F)F)cc2)cc2c(=O)n3ccccc3nc21` was tested, and the survival was 55% (active).
For `CC(C)Oc1cccc(C(=O)Nc2ccc(-c3nc4cc(Cl)cc(Cl)c4o3)cc2)c1`, the survival was 55% (inactive).
In the case of `COC(=O)CC1Oc2ccc(Cl)cc2-n2cc(-c3ccc(C)cc3)nc21` (stereo not drawn), the survival is reported as 80% (inactive).
`COc1ccc(CNC(=O)C2=C(C)C(=O)OC23CCCCC3)cc1` was tested, and the survival was 82% (inactive).
